In all, about 1,100 compounds were measured (“Wnt reporter firefly/Renilla luciferase ratio relative to plate median”: median about 1.1, highest 2% from about 1.6 on). The full list was thinned out, with the highest values kept by preference.
Tested on: HEK293T (UBE3A T485A transfected, BAR Wnt reporter)
Assay: Wnt reporter firefly/Renilla luciferase ratio relative to plate median (fold (linear ratio)); higher = more Wnt/beta-catenin reporter activation
Settings: 24 h
Procedure, shortened: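 HEK293T cells carrying a transfected BAR firefly luciferase Wnt reporter, TK-Renilla and an expression plasmid were exposed to chemicals at 0.01–100 uM for 24 h, with dosing four hours after transfection. Readout used Dual-Glo luciferase. The firefly/Renilla ratio defined Wnt activity and raw Renilla defined cell health, each median-centred per plate. Figures are means of four biological replicates.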

Structure (SMILES)	Wnt reporter firefly/Renilla luciferase ratio (concentration: 0.1 uM)	Wnt reporter firefly/Renilla luciferase ratio (concentration: 1 uM)	Wnt reporter firefly/Renilla luciferase ratio (concentration: 10 uM)	Wnt reporter firefly/Renilla luciferase ratio (concentration: 100 uM)	Wnt reporter firefly/Renilla luciferase ratio (concentration: 0.01 uM)
CCCCOC(=O)[C@@H](C)Oc1ccc(Oc2ccc(C(F)(F)F)cn2)cc1 [Fluazifop-P-butyl]	0.832	1.04	1.09	1.67	0.757
CCCOC(=O)c1ccc(O)cc1 [Propylparaben]	1.46	1.02	0.949	0.169	
c1ccc2cc3c(ccc4ccccc43)cc2c1 [Benz(a)anthracene]	1	0.949	1.29	0.737	
COc1cc2c3c(n(CCCn4ccnc4)c(=O)c2cc1OC)-c1cc2c(cc1C3=O)OCO2.Cl	0.457	0.72	0.631	0.938	1.15
[Cl-].c1ccc(C[n+]2cccc3ccccc32)cc1 [1-Benzylquinolinium chloride]	0.993	0.903	1.05		
CC[C@H](C)[C@@H](C(=O)O)n1sc2ccccc2c1=O	0.996	0.949	0.684	0.568	
CCCCC(CC)COC(=O)CCCCC(=O)OCc1ccccc1 (configuration not stated) [Benzyloctyl adipate]	0.909	1.03	1.13	1.12	
OCCO [Ethylene glycol]	1.37	1.07	1.12	1.27	
CNC(=O)[C@H]1O[C@@H](n2cnc3c(NCc4cc(Cl)ccc4OCc4cc(C)no4)ncnc32)[C@H](O)[C@@H]1N	0.941	1.17	1.13	1.06	
CCCCOC(=O)CCCCC(=O)OCCCC [Dibutyl hexanedioate]	0.981	0.969	1	1.08	
CCCCOC(=O)CCCCCCCCC(=O)OCCCC [Dibutyl decanedioate]	0.951	0.896	0.802	2.33	
O=[N+]([O-])C(CO)(CO)CO [2-(Hydroxymethyl)-2-nitro-1,3-propanediol]	0.982	1.11	1.27	1.27	
C=C(C)C(N)=O [Methacrylamide]	1.22	1.04	1.05	1.25	
CCCCC(CC)C(=O)O (configuration not stated) [2-Ethylhexanoic acid]	0.925	1	1.4	1.2	
CCCCCCCCO [1-Octanol]	0.948	0.949	1.11	1.09	
O=C(NO)C1(NS(=O)(=O)c2ccc(Oc3ccc(F)cc3)cc2)CCOCC1	1.18	0.992	0.736	0.244	
CCCCCC(=O)O [Hexanoic acid]	1.02	0.926	1.05	1.27	
CCO[Si](CCCNC(N)=O)(OCC)OCC [1-[3-(Triethoxysilyl)propyl]urea]	1.11	0.853	1.36	1.66	
Cc1[nH]nc2c1N=C(c1ccccc1Cl)c1cc([N+](=O)[O-])ccc1N2	1.21	1.72	104	89.3	

Source: the supplement of paper PMC9254222
